The values that follow come from PubChem BioAssay (NCI).

The structures appear in SMILES notation. This is part of a sample that, as a whole, favours compounds with a hit. Of some 83,000 tested, about 20% had one in any assay.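 Testing used 96-well plates and a 48-hour single-concentration exposure. Example: -40 means 40% of the starting cells died.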 A number with no mark means an inactive call. Calls of active or inactive are those of the source. How the source made its calls: active means growth percent below 10; inactive means the rest.

The test concerns U251 CNS. Nature of the test: NCI-60 one-dose screen, 48 h (100 = growth as untreated, 0 = no growth, -100 = all killed). The note with it: 10 µM unless noted.
For the compound `CC(C)(C)c1ccc(OCCCCCCCN2CCNCC2)cc1`, the growth was 12.9%. With `O=Cc1nc2ccccc2[nH]1` the figure was 92.2%; with `C[C@]12CC[C@@H]3c4ccc(O)cc4CC[C@H]3[C@@H]1C[C@H](O)[C@@H]2O`, 100%. With `Cn1c(=O)c2c(ncn2CCC(=O)Nc2ccc(F)cc2)n(C)c1=O` the figure was 98.4%; with `CN(C)CCCCC(C(=O)CBr)(c1ccccc1)c1ccccc1`, 41.5%; with `C[C@@H]1CCCCCCCCC[C@H](O)C(=O)C[C@@H](SC[C@@H](O)C(=O)O)C(=O)O1`, 89.4%. On to `O=C(N/N=C/c1ccccc1SSc1ccccc1/C=N/NC(=O)c1ccccc1)c1ccccc1`, for which the growth is 34.1%. Consider `CC/C=C\C[C@H]1CC=C2C(=O)C=C[C@@H]2CC=CCCCC(=O)O[C@@H](CCCCC)CC=C2C(=O)C=C[C@@H]2CC=CCCCC(=O)O[C@@H](CCCCC)CC=C2C(=O)C=C[C@@H]2CC=CCCCC(=O)O[C@@H](CCCCC)CC=C2C(=O)C=C[C@@H]2CC=CCCCC(=O)O1`, for which the growth was -45.8% [7.9 µM] (active). Under `COc1ccc(NC(=S)N/N=C/c2ccccc2SSCCC(=O)OC[C@H]2O[C@H](O)[C@H](O)[C@@H](O)[C@@H]2O)cc1` stands 59.5%. As for `Fc1ccc(Nc2nnc(-c3ccc(Cl)cc3)o2)cc1`, the growth is 92.1%. Under `COC(=O)[C@]12CC[C@@H](C)[C@H](C)[C@@H]1C1=CC[C@@H]3[C@@](C)(CC#N)C4=C(C[C@@]3(C)[C@]1(C)CC2)OC[C@]4(C)C=O` stands -45.7% (active); under `COc1ccc(/C=C/C(=O)NCC(C)O)cc1` (centres undefined), 95.8%; under `COc1cnc2c(c1)C(=O)c1c-2n(CCCNC(C)C)c(=O)c2cc([N+](=O)[O-])ccc12`, -80.6% (active). With `Cn1cc(-c2csc(-c3cn(CCNC(=O)OC(C)(C)C)c4ccc(F)cc34)n2)c2cccnc21` the figure was 82.2%. With `NCCn1cc(-c2nc(-c3c[nH]c4ncccc34)cs2)c2cc(F)ccc21` the figure was 84.1%; with `Cc1cc(N2CCCCC2)nc(N(CCNc2ccnc3cc(Cl)ccc23)Cc2ccco2)n1`, 14.4%. As to `Fc1ccc(Nc2nc(Nc3ccc(-c4nc5ccccc5[nH]4)cc3)nc(N3CCCC3)n2)cc1`, the growth is 55.8%. Consider `Brc1ccc2c(c1)c(-c1nc(-c3c[nH]c4ncccc34)cs1)cn2CCCN1CCCCC1`, for which the growth was -84.2% (active). Under `O=C1CNCCN1` stands 104%; under `COC(=O)[C@]12CC[C@@H](C)[C@H](C)[C@@H]1C1=CC[C@@H]3[C@@]4(C)CC(=O)[C@H](OC(=O)c5ccco5)[C@@]5(C)COC(=C45)C[C@@]3(C)[C@]1(C)CC2`, 24.9%. For the compound `NCCn1cc(-c2nc(-c3c[nH]c4ncccc34)cs2)c2cc(Br)ccc21`, the growth was 67.9%. With `Cc1cc(N2CCCCC2)nc(N(CCCNc2ccnc3cc(Cl)ccc23)Cc2ccco2)n1` the figure was 24.7%.

As for `CCCCC[C@H]1CC=C2C(=O)C=C[C@@H]2CC=CCCCC(=O)O[C@@H](CCCCC)CC=C2C(=O)C=C[C@@H]2CC=CCCCC(=O)O[C@@H](CCCCC)CC=C2C(=O)C=C[C@@H]2CC=CCCCC(=O)O1`, the growth was -49.4% [8.75 µM] (active). Under `CCC(CC)C(=O)OC(C)COc1ccc(C(C)(C)C)cc1` (centres undefined) stands 90.1%. `CC/C(=N/NC(N)=O)c1ccccc1`: the growth was 102%. As to `N#CC1=C(N)Oc2c(sc3c(F)cccc23)C1c1ccc(Cl)cc1` (centres undefined), the growth was 25.7%. With `CCCCC[C@H]1C/C=C2/C(=O)C(Cl)=C[C@@H]2C/C=C\CCCC(=O)O[C@@H](CCCCC)C/C=C2/C(=O)C(Cl)=C[C@@H]2C/C=C\CCCC(=O)O1` the figure was -78.7% (active).

With `c1ccc(-c2nc(Nc3ccc(-c4nc5ccccc5[nH]4)cc3)nc(N3CCOCC3)n2)cc1`, the growth was -67.5% (active). In the case of `Fc1ccc2c(c1)c(-c1nc(-c3c[nH]c4ncccc34)cs1)cn2CCCN1CCCCC1`, the growth was 24.9%. Under `CN(C)c1ccc(N=C2C=CC(=O)C=C2)cc1` stands 76.5%. With `Cc1ccncc1C(=O)O` the figure was 97.2%.

In the case of `COc1cc2ncnc(Nc3ccc(Oc4ccnc(C)c4)c(C)c3)c2cc1NC(=O)CC1CCSS1` (centres undefined), the growth is -13.4% (active). Under `O=C1Nc2ccccc2/C1=C/c1cn(CCCn2c3ccccc3c(=O)c3ccccc32)c2ccccc12` stands 93.3%; under `CCCCC[C@H]1CC=C2C(=O)C(Cl)=C[C@@H]2CC=CCCCC(=O)O[C@@H](CCCCC)CC=C2C(=O)C(Cl)=C[C@@H]2CC=CCCCC(=O)O[C@@H](CCCCC)CC=C2C(=O)C(Cl)=C[C@@H]2CC=CCCCC(=O)O1`, 35.2% [8 µM].
